Measurements reported in ChEMBL document CHEMBL2218924, “A broad activity screen in support of a chemogenomic map for kinase signalling research and drug discovery” (Biochem J, 2013).

What was measured:
[1] = target: MAP kinase-interacting serine/threonine-protein kinase 2 (Homo sapiens) (UniProt Q9HBH9); conditions: at 1 µM
[2] = target: MAP kinase-interacting serine/threonine-protein kinase 2 (Homo sapiens) (UniProt Q9HBH9); conditions: at 10 µM
[3] = target: T1, Muscle, skeletal receptor tyrosine-protein kinase (Homo sapiens) (UniProt O15146); conditions: at 1 µM
T1 sequence (whole entry): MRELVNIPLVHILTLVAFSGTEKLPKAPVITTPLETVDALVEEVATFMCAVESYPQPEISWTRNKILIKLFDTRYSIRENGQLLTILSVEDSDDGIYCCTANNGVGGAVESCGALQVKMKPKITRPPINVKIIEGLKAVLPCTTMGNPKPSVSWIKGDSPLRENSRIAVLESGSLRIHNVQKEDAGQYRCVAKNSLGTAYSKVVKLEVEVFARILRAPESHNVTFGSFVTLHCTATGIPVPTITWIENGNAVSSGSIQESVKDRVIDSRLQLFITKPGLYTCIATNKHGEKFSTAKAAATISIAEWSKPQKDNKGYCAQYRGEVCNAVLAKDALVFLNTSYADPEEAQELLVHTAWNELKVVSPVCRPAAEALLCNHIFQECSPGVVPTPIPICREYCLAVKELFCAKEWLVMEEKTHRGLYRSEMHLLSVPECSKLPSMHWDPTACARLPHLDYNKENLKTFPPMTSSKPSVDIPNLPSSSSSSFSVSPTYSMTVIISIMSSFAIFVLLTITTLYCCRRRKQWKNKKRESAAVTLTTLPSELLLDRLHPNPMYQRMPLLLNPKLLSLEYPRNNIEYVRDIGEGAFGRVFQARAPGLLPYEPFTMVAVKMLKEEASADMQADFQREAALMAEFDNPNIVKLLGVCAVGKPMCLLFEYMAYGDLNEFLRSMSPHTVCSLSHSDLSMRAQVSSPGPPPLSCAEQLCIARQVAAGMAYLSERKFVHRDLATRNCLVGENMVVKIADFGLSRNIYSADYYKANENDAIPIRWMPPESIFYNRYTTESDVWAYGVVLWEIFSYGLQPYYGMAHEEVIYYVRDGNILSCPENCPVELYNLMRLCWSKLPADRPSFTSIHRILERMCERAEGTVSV

[4] = target: T1, Muscle, skeletal receptor tyrosine-protein kinase (Homo sapiens); conditions: at 10 µM
[5] = target: T2, Serine/threonine-protein kinase Nek11 (Homo sapiens) (UniProt Q8NG66); conditions: at 1 µM
T2 sequence (whole entry): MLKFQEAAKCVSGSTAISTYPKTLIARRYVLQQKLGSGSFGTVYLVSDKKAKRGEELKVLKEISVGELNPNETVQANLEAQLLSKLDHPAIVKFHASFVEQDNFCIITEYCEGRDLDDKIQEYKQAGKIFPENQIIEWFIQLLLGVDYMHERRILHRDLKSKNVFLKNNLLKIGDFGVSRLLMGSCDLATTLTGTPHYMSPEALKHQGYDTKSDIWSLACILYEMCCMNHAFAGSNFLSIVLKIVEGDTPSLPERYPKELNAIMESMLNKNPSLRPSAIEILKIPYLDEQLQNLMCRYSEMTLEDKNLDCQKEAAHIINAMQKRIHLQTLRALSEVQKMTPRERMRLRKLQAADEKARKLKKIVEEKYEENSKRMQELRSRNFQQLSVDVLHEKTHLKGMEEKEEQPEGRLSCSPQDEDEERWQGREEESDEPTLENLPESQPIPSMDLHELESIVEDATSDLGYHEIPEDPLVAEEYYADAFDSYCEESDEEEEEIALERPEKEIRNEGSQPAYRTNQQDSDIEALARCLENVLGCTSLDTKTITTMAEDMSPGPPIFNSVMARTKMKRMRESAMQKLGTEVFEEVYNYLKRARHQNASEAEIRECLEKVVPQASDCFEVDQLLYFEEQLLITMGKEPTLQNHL

[6] = target: T2, Serine/threonine-protein kinase Nek11 (Homo sapiens); conditions: at 10 µM
[7] = target: T3, Serine/threonine-protein kinase Nek2 (Homo sapiens) (UniProt P51955); conditions: at 1 µM
T3 sequence (whole entry): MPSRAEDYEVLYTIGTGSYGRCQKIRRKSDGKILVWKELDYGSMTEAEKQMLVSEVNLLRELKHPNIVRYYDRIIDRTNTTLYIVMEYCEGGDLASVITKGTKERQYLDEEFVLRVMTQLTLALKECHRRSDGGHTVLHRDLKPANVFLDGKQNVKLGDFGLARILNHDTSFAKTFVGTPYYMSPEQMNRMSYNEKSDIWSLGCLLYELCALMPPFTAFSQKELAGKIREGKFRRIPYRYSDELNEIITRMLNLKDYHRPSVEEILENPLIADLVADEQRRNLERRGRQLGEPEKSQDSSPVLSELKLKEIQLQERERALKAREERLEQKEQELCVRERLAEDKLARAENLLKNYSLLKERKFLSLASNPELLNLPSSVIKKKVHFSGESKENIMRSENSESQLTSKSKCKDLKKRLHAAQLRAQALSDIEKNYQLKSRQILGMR

[8] = target: T3, Serine/threonine-protein kinase Nek2 (Homo sapiens); conditions: at 10 µM
[9] = target: T4, Serine/threonine-protein kinase Nek3 (Homo sapiens) (UniProt P51956); conditions: at 10 µM
T4 sequence (whole entry): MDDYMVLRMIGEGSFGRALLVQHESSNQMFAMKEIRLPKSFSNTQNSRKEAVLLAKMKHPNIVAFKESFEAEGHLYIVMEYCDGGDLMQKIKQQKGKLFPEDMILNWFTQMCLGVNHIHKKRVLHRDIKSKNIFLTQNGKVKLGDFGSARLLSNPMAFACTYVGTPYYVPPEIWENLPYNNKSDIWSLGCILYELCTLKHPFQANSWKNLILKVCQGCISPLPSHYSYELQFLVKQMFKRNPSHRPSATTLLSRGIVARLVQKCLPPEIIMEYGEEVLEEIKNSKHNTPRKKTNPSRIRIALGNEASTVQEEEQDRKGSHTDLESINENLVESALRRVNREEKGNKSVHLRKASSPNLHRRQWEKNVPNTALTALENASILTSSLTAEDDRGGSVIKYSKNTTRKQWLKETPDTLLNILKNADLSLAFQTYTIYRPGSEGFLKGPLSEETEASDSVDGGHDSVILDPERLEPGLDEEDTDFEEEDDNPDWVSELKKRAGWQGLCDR

[10] = target: Serine/threonine-protein kinase tousled-like 2 (Homo sapiens) (UniProt Q86UE8); conditions: at 1 µM
[11] = target: Serine/threonine-protein kinase tousled-like 2 (Homo sapiens) (UniProt Q86UE8); conditions: at 10 µM
[12] = target: T5, Testis-specific serine/threonine-protein kinase 1 (Homo sapiens) (UniProt Q9BXA7); conditions: at 1 µM
T5 sequence (whole entry): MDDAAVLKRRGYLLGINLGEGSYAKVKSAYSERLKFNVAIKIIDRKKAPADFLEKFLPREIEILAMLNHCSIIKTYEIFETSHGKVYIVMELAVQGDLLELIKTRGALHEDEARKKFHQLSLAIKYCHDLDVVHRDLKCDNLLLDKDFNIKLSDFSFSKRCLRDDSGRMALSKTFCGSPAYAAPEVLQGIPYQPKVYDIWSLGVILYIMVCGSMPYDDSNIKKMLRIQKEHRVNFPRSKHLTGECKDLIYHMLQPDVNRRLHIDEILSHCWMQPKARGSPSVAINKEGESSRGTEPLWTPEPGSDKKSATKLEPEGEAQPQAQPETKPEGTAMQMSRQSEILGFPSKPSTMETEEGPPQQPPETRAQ

[13] = target: T6, Tyrosine-protein kinase Mer (Homo sapiens) (UniProt Q12866); conditions: at 1 µM
T6 sequence (whole entry): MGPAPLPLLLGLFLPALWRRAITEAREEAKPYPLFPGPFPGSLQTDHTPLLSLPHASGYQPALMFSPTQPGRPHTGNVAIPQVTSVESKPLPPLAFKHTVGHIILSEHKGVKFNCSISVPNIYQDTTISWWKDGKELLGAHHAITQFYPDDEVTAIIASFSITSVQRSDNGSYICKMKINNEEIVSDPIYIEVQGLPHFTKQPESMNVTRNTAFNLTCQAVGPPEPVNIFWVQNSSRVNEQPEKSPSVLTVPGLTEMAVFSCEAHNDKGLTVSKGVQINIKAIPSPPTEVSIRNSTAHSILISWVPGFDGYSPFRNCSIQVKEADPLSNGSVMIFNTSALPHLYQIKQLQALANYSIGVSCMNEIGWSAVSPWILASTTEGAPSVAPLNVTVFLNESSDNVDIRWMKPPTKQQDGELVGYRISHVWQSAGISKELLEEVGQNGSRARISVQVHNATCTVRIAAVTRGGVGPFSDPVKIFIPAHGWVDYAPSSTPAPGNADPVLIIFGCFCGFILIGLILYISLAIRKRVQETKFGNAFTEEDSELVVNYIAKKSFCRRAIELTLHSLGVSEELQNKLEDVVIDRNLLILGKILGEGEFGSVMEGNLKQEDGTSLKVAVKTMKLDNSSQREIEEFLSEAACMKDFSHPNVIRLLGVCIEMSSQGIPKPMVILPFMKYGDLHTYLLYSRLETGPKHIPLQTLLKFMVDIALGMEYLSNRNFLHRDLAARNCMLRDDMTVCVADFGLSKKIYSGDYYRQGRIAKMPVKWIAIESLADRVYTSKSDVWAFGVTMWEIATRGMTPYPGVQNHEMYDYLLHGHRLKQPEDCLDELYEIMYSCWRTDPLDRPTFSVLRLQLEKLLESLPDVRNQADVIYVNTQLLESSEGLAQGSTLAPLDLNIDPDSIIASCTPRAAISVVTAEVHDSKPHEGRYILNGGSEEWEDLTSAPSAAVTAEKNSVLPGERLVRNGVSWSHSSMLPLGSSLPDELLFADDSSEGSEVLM

[14] = target: T6, Tyrosine-protein kinase Mer (Homo sapiens); conditions: at 10 µM
[15] = target: Hepatocyte growth factor receptor (Homo sapiens) (UniProt P08581); conditions: at 10 µM
[16] = target: T4, Serine/threonine-protein kinase Nek3 (Homo sapiens); conditions: at 1 µM
[17] = target: T5, Testis-specific serine/threonine-protein kinase 1 (Homo sapiens); conditions: at 10 µM
[18] = target: T7, Testis-specific serine/threonine-protein kinase 2 (Homo sapiens) (UniProt Q96PF2); conditions: at 1 µM
T7 sequence (whole entry): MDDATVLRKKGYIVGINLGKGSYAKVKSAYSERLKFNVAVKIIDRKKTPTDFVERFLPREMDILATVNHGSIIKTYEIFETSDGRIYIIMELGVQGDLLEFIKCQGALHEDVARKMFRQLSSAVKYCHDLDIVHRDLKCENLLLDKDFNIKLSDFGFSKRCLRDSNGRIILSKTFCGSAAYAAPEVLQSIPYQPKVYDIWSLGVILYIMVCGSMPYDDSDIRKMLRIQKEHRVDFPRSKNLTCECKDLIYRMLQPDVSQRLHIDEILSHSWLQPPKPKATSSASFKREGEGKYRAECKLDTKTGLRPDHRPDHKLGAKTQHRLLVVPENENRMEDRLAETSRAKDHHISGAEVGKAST

[19] = target: T7, Testis-specific serine/threonine-protein kinase 2 (Homo sapiens); conditions: at 10 µM

MAP kinase-interacting serine/threonine-protein kinase 2 (Homo sapiens), sequence (Q9HBH9 whole entry, looked up): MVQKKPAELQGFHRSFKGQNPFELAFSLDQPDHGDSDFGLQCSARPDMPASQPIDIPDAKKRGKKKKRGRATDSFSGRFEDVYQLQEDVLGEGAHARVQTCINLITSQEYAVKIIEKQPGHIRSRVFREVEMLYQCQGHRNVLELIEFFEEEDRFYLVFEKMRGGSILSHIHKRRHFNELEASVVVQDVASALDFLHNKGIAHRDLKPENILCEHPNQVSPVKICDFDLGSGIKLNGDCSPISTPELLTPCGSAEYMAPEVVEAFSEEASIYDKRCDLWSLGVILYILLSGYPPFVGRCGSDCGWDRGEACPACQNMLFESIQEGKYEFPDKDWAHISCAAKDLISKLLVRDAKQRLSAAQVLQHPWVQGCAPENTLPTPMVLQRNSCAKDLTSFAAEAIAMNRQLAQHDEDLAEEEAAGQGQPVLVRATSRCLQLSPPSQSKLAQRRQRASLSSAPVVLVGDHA
Serine/threonine-protein kinase tousled-like 2 (Homo sapiens), sequence (Q86UE8 whole entry, looked up): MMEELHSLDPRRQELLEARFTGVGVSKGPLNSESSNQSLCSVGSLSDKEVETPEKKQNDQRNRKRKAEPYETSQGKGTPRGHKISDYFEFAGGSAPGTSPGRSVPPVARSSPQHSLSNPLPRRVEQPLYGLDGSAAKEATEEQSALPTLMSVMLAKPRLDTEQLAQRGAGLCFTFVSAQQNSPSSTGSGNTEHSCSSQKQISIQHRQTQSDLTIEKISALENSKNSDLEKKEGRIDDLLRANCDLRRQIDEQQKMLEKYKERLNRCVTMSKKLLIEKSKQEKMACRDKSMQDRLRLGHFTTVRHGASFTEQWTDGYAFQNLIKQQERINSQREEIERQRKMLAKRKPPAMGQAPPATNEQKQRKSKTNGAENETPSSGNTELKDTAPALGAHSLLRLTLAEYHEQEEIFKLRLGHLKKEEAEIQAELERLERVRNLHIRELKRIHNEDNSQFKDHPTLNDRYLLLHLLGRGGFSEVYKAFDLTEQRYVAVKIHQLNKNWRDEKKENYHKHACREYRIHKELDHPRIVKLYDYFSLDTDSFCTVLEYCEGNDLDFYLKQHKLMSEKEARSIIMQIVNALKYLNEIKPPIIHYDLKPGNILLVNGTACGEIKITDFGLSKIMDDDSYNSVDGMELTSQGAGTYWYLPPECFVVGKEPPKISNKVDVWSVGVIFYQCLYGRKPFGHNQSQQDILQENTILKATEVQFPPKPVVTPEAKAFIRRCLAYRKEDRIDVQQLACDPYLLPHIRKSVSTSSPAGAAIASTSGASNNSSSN
Hepatocyte growth factor receptor (Homo sapiens), sequence (P08581 whole entry): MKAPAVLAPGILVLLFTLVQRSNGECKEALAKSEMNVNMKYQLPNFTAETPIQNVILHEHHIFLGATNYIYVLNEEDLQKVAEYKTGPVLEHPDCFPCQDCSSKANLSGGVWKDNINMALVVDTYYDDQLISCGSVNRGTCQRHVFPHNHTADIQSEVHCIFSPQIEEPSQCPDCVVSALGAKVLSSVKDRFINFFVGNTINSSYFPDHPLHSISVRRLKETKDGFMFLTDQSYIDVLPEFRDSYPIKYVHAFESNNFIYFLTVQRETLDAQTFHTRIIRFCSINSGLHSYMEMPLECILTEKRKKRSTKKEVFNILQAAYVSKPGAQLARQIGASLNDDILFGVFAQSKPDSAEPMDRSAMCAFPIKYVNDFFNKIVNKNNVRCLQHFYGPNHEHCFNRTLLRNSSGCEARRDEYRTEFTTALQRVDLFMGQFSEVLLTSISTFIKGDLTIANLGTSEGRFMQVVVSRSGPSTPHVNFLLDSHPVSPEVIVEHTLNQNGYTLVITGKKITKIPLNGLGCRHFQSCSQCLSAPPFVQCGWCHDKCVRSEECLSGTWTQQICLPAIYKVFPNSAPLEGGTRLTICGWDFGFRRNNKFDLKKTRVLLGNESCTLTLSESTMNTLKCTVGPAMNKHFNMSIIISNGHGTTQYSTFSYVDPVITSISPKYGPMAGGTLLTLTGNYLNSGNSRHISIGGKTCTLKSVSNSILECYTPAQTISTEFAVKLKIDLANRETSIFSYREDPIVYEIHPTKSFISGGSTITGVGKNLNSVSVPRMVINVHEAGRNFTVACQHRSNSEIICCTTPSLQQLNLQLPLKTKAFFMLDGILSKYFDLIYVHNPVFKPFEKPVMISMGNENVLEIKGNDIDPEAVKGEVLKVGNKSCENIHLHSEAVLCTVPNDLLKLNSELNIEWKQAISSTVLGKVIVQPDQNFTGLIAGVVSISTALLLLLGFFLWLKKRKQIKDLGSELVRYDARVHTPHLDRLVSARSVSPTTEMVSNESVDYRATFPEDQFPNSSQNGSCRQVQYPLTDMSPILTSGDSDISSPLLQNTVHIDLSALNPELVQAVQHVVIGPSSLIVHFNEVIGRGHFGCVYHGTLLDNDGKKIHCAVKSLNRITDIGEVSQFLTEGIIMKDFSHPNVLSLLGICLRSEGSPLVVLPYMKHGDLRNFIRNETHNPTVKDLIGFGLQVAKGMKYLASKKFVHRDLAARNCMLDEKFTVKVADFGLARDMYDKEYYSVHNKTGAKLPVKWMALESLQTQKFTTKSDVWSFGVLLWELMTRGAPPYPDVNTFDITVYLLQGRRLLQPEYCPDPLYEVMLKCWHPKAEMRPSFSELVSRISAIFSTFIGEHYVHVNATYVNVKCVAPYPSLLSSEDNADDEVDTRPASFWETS

| SMILES | residual activity [1] [%] | residual activity [2] [%] | residual activity [3] [%] | residual activity [4] [%] | residual activity [5] [%] | residual activity [6] [%] | residual activity [7] [%] | residual activity [8] [%] | residual activity [9] [%] | residual activity [10] [%] | residual activity [11] [%] | residual activity [12] [%] | residual activity [13] [%] | residual activity [14] [%] | residual activity [15] [%] | residual activity [16] [%] | residual activity [17] [%] | residual activity [18] [%] | residual activity [19] [%] |
| --- | --- | --- | --- | --- | --- | --- | --- | --- | --- | --- | --- | --- | --- | --- | --- | --- | --- | --- | --- |
| CCc1nc(-c2ccc(OC)cc2)[nH]c1-c1ccncc1 | 105 | 59 | 117 | 76 | 62 | 72 | 112 | 105 | 106 | 107 | 100 | 113 |  |  |  |  |  |  |  |
| CCn1cnc2c(Nc3cccc(Cl)c3)nc(N[C@@H]3CCCC[C@@H]3N)nc21 | 97 | 70 | 61 | 13 | 68 | 55 | 98 | 55 | 81 | 31 | 4 | 79 | 8 | -1 | 72 | 75 | 40 | 90 | 58 |
| CC(C)(C)c1cc(C=C(C#N)C#N)cc(Br)c1O |  |  | 121 | 72 |  | 109 |  | 101 | 109 | 112 | 98 | 105 | 116 |  |  | 115 | 101 | 113 |  |
